Experimental data: PubChem BioAssay
Inconclusive results are not listed. Active and inactive are the calls of the source.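 Rule for the calls, unless noted: active = cell viability at or below a set limit in both duplicate runs, the limit being the all-compound median minus 4 SD (cut at about 23% in these data, passing the limit was not always enough); inconclusive = no clear call, values can overlap the other calls; inactive = the rest.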

Key:
[1] = reducers of endogenous Her2 protein level, primary screen, SKBR3 breast tumor cells, AlphaScreen, ATP viability (AID 461;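 active = Her2 level under about 52% in both replicate screens, with viability over 70% of control, limit read from the data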;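 for Her2 level: lower value means less Her2 protein in the cells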;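 for viability: percent of carrier control wells set as 100% viability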); details: 18-24 h, measured here: SKBR3 viability, ATP luminescence, at 10 µM
[2] = target: Receptor tyrosine-protein kinase erbB-2 (Homo sapiens) (UniProt P04626); assay: as above; details: 18-24 h, at 10 µM, stronger effect = lower value
Chain of Receptor tyrosine-protein kinase erbB-2 (Homo sapiens) (P04626 whole entry, looked up): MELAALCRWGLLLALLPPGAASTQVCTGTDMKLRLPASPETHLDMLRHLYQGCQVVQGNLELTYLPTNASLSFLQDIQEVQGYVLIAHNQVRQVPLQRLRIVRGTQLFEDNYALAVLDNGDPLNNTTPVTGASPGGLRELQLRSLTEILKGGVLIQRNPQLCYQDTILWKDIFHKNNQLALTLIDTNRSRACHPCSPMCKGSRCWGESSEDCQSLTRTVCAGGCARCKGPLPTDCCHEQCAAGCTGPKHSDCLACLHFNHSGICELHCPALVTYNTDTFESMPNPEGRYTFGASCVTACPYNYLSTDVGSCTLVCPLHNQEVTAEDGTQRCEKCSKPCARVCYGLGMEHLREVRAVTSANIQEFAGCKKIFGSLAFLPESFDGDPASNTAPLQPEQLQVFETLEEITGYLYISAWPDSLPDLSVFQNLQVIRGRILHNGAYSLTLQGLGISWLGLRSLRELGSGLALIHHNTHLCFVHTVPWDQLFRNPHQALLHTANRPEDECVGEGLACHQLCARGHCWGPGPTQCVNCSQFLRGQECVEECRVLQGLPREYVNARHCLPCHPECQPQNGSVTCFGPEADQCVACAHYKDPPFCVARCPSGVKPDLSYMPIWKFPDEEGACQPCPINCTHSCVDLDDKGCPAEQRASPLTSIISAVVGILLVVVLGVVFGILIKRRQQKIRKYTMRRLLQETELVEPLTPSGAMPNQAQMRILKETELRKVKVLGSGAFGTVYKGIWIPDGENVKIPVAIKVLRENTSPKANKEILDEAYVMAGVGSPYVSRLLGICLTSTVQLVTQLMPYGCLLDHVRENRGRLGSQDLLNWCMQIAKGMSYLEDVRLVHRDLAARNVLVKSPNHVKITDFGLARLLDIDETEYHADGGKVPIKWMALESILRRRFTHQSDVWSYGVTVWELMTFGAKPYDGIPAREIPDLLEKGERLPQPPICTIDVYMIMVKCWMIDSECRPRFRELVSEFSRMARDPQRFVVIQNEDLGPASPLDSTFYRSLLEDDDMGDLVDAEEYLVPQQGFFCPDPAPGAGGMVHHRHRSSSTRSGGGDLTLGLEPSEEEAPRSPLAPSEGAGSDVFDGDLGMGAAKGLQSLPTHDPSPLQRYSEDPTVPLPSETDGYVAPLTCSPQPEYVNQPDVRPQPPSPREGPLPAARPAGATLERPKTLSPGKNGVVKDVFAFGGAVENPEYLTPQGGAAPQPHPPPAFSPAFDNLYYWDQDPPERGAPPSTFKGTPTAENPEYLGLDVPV

[3] = SK-BR-3 cell growth inhibitors, pilot screen, 24 h, human (AID 572;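 active = viability at or below 10% of carrier control in both of two separate runs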;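 note: compound exposure lasted between 18 and 24 h rather than exactly 24 h; 100% = carrier-treated control wells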); details: SK-BR-3 viability, CellTiter-Glo luminescence, at 10 µM, stronger effect = lower value
[4] = HUVEC growth inhibition – cell-based, human, primary screen (AID 575;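 active = viability at or below 30% in both replicate assays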;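 note: 100% = median of untreated cell wells with 0.1% DMSO on each plate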); details: HUVEC proliferation, CellTiter-Glo luminescence, 72 h; at 10 µM; stronger effect = lower value
[5] = growth inhibitors of H69AR lung tumor, primary screen, human, duplicate replicates (AID 580;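 active = viability at or under a set limit in both replicates, limit being median viability minus 3 SD, cut at about 48% in these data, passing the limit was not always enough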;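 note: 100% = mean luminescence of untreated wells and 0% = no signal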); details: H69AR lung tumor cells viability, ATP luminescence, 72 h; at 10 µM; stronger effect = lower value
[6] = reversal of MRP1-mediated doxorubicin resistance, pilot screen, H69AR cells, doxorubicin co-treatment (AID 601;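 active = viability loss from added drug above about 55%, and viability with drug at most 40%, in both replicates, limit read from the data, passing the limit was not always enough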); details: CellTiter-Glo, 72 h, at 10 µM; for differential viability (reversal): stronger effect = higher value
[7] = 384-well plate pilot, post-Golgi transport modulator project, inhibition of yeast transport mutant growth (AID 636; in the data active = inhibition above about 31%); details: absorbance 615 nm, about 18 h, stronger effect = higher value
[8] = growth suppression of yeast trafficking mutant, preliminary HTS, modulators of trafficking downstream of Golgi apparatus project, 1536-format plate, OD 615 nm (AID 637; in the data active = inhibition above about 30%); details: yeast transport mutant growth, absorbance 615 nm, 18 h; stronger effect = higher value
[9] = OD615 S. cerevisiae growth inhibition, permissive medium, pilot counter-assay, permissive growth control for S. cerevisiae lifespan shortening project (AID 705;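 active = growth inhibition above 25% in both replicates, a cutoff set 3 SD above the mean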); details: OD615, 24 h, at 10 µM, stronger effect = higher value
[10] = Restrictive medium S. cerevisiae growth inhibition, OD615, pilot screen of yeast lifespan reduction project, restrictive growth control (AID 706;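 active = growth inhibition above a set limit, 3 SD over mean compound inhibition, in both replicates, cut at about 43% in these data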;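 note: modified DeaD lifespan yeast strain shifted to restrictive glucose medium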); details: OD615, 48 h, at 10 µM, stronger effect = higher value
[11] = viability gain of MRP-1-high H69AR cells under doxorubicin, pilot screen, MRP-1 activator project, CellTiter-Glo, duplicate (AID 807;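 active = viability increase at or above a cutoff of the median across tested compounds plus 3 SD, cut at about 8.5% in these data, passing the limit was not always enough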;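 note: compound pretreatment 18-22 h then 72 h combined with doxorubicin; 0% = doxorubicin alone and 100% = vehicle without doxorubicin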); details: H69AR viability with doxorubicin, CellTiter-Glo luminescence; at 10 µM; stronger effect = higher value
[12] = growth suppression of beta-catenin knockout HCT116, pilot screen, human colon tumor cells (AID 823); details: CellTiter-Glo, 60 h, at 10 µM, stronger effect = lower value;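 note: 0% = wells killed by 20 µM Hyamine and 100% = untreated DMSO cell wells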
[13] = growth suppression of PTEN-deleted HCT116, pilot screen, cell-based, HCT116 clonal line, CellTiter-Glo (AID 824;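 active = viability at or below 27.92% in each of two runs, the all-compound median minus 4 SD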;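 note: 0% = 20 µM Hyamine control and 100% = vehicle cell control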); details: 60 h, at 10 µM, stronger effect = lower value
[14] = inhibitors of the yeast RAM network, pilot screen, dse1pr::URA3 reporter, 5-FOA selection (AID 869;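 active = inhibition over a set limit, the all-compound mean plus 3 SD, in both replicate runs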;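 note: 0% = DMSO wells with no growth and 100% = 10 µM 1-NA-PP1 with full growth; RAM network block rescues cells from 5-FOA so hits raise OD615 growth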); details: S. cerevisiae dse1pr::URA3 5-FOA growth, OD615, 2 d; at 10 µM; stronger effect = higher value; strain carries analog-sensitive mutant Cbk1 kinase
[15] = RAM signaling pathway blockade in yeast – S. cerevisiae, Pdr1DBD-CYC8 efflux-inhibited sensitized strain, primary screen (AID 1298;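 active = RAM network inhibition above 8.4% in each of two replicates, 3 SD over the compound average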;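 note: 0% = DMSO untreated cells without growth and 100% = 10 µM 1-NA-PP1 full growth; higher means more yeast growth rescued from 5-FOA killing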); details: S. cerevisiae cbk1-as DSE1-URA3 strain, 5-FOA growth OD615, 2 d; at 50 µM; stronger effect = higher value
[16] = H69AR cells + 2 uM doxorubicin, measured here: viability with 2 uM doxorubicin, stronger effect = lower value
[17] = H69AR cells, compound alone cytotoxicity

| SMILES | viability [1] | Her2 level [2] | viability [3] | viability [4] | viability [5] | differential viability (reversal) ([6]; H69AR cells + 2 uM doxorubicin) | viability [6, 16] | viability [6, 17] | inhibition [7] | inhibition [8] | growth inhibition [9] | growth inhibition [10] | viability increase [11] | viability [12] | viability [13] | inhibition [14] | RAM network inhibition [15] |
| --- | --- | --- | --- | --- | --- | --- | --- | --- | --- | --- | --- | --- | --- | --- | --- | --- | --- |
| Cc1cccc(Cn2c(SCCN3CCCCC3)nc3c2c(=O)[nH]c(=O)n3C)c1 | 75% | 96.5% (inactive) | 75% (inactive) | 75.6% (inactive) | 73.7% (inactive) | -6.01% (inactive) | 79.8% | 73.7% | -1.73% (inactive) | 5.5% (inactive) | -16.1% (inactive) | -11.3% (inactive) | -2.89% (inactive) | 92.4% (inactive) | 83.1% (inactive) | 2.78% (inactive) | 0.26% (inactive) |
| C=CCOC(=O)COc1ccc2c(C)c(C)c(=O)oc2c1C | 106% | 92.5% (inactive) | 106% (inactive) | 97.9% (inactive) | 125% (inactive) | 19.5% (inactive) | 106% | 125% | -0.81% (inactive) | -3.49% (inactive) | -18.3% (inactive) | -15.6% (inactive) | 2.23% (inactive) | 101% (inactive) | 95.9% (inactive) | 1% (inactive) | 2.98% (inactive) |
| Cc1nn(-c2ccc(F)cc2)c2c1cc(C#N)c1nc3ccccc3n12 | 102% | 81% (inactive) | 102% (inactive) | 56.2% (inactive) | 86.3% (inactive) | 5.42% (inactive) | 80.9% | 86.3% | -2.89% (inactive) | -2.67% (inactive) | 1.38% (inactive) | 8.66% (inactive) | -1.92% (inactive) | 95.9% (inactive) | 93.5% (inactive) | 0.36% (inactive) | 6.61% (inactive) |
| CCN(CCCNS(=O)(=O)c1ccc2c(c1)oc(=O)n2C)c1cccc(C)c1 | 88% | 100% (inactive) | 88% (inactive) | 106% (inactive) | 90.1% (inactive) | 5.6% (inactive) | 84.5% | 90.1% | -0.38% (inactive) | 1.33% (inactive) | -12% (inactive) | -10.2% (inactive) | -3.21% (inactive) | 87.2% (inactive) | 89.5% (inactive) | 0.695% (inactive) | 7.59% (inactive) |
| CCOC(=O)C(C)(C)Sc1nc2c(cnn2-c2ccc(Cl)cc2)c(=O)[nH]1 | 76% | 91% (inactive) | 76% (inactive) | 64.4% (inactive) | 81.9% (inactive) | -3.56% (inactive) | 85.4% | 81.9% | -2.05% (inactive) | 2.5% (inactive) | -5.47% (inactive) | -0.62% (inactive) | -2.17% (inactive) | 91.9% (inactive) | 78.2% (inactive) | 1.89% (inactive) | 6.14% (inactive) |
| CCOC(=O)C1=C(C)N(C)C(=O)NC1c1cccc(O)c1 (stereo not given) | 102% | 85% (inactive) | 102% (inactive) | 90.1% (inactive) | 86.9% (inactive) | -13.7% (inactive) | 101% | 86.9% | -0.9% (inactive) | -6.5% (inactive) | -6.63% (inactive) | 4.03% (inactive) | -0.55% (inactive) | 99.2% (inactive) | 95.9% (inactive) | -0.435% (inactive) | -0.57% (inactive) |
| CCOC(=O)N1CCC(c2cc(=O)n3[nH]c(C)c(-c4ccc(F)cc4)c3n2)CC1 | 67% | 80.5% (inactive) | 67% (inactive) | 7% (active) | 21.3% (active) | -44.2% (inactive) | 65.5% | 21.3% | 0.38% (inactive) | -0.33% (inactive) | 2.81% (inactive) | 9.87% (inactive) | 0.52% (inactive) | 15.8% (active) | 19.7% (active) | 0.04% (inactive) | 0.41% (inactive) |
| CN(CCNS(=O)(=O)c1ccc2c(c1)oc(=O)n2C)Cc1ccccc1 | 86% | 99% (inactive) | 86% (inactive) | 90.7% (inactive) | 98.1% (inactive) | 10.2% (inactive) | 87.9% | 98.1% | -2.95% (inactive) | -2.33% (inactive) | -2.83% (inactive) | 5.57% (inactive) | -1.52% (inactive) | 97.5% (inactive) | 90.2% (inactive) | 2.44% (inactive) | 4.66% (inactive) |
| CC(CC(=O)NC1CCSC1=O)c1ccccc1 (stereo not given) | 97% | 87.5% (inactive) | 97% (inactive) | 89.2% (inactive) | 113% (inactive) | 1.77% (inactive) | 111% | 113% | -4.32% (inactive) | 0% (inactive) | 3.53% (inactive) | 6.91% (inactive) | 2.46% (inactive) | 96.5% (inactive) | 95.9% (inactive) | 0.235% (inactive) | 1.17% (inactive) |
| N#Cc1cc2c(nc1SCC(=O)N1CCCCC1)CCCC2 | 85% | 130% (inactive) | 85% (inactive) | 88.3% (inactive) | 87.6% (inactive) | 1.21% (inactive) | 86.4% | 87.6% | 3.51% (inactive) | -6.67% (inactive) | -16.8% (inactive) | -1.56% (inactive) | -1.73% (inactive) | 93% (inactive) | 91.3% (inactive) | 3.67% (inactive) | 2.13% (inactive) |
| COc1cc2c(cc1OC)-c1nnc(C)n1C1(CCCC1)C2 | 87% | 105% (inactive) | 87% (inactive) | 114% (inactive) | 99% (inactive) | 0.73% (inactive) | 98.3% | 99% | 1.28% (inactive) | -1.17% (inactive) | -10.2% (inactive) | -16% (inactive) | -2.69% (inactive) | 100% (inactive) | 94% (inactive) | 1.1% (inactive) | 2.81% (inactive) |
| O=C(c1cnc2n(c1=O)CCS2)N1CCc2ccccc21 | 99.5% | 83% (inactive) | 99.5% (inactive) | 96% (inactive) | 101% (inactive) | 3.18% (inactive) | 98.1% | 101% | -2.13% (inactive) | 0.16% (inactive) | -3.25% (inactive) | -7.63% (inactive) | 0.01% (inactive) | 97% (inactive) | 102% (inactive) | 1.24% (inactive) | -0.32% (inactive) |
| COc1ccc(-c2nc3c(n2O)CCC/C3=N\O)cc1 | 89.5% | 88.5% (inactive) | 89.5% (inactive) | 67.4% (inactive) | 86.5% (inactive) | 5% (inactive) | 81.5% | 86.5% | -1.43% (inactive) | 0.33% (inactive) | 1.93% (inactive) | 4.75% (inactive) | -4.71% (inactive) | 94.2% (inactive) | 96% (inactive) | 0.805% (inactive) | 3.84% (inactive) |
| CCN(CCNC(=O)C1CCN(S(=O)(=O)c2cccc3cccnc23)CC1)c1ccccc1 | 87% | 84.5% (inactive) | 87% (inactive) | 79.7% (inactive) | 98.3% (inactive) | -2.15% (inactive) | 100% | 98.3% | -1.33% (inactive) | 20.5% (inactive) | -5.29% (inactive) | 8.53% (inactive) | 1.51% (inactive) | 94.4% (inactive) | 82.9% (inactive) | 0.21% (inactive) | 5.91% (inactive) |
| COC(=O)Cn1c(=O)c2c(nc3n2CC(C)CN3c2ccc(C)c(C)c2)n(C)c1=O (stereo not given) | 90.5% | 89% (inactive) | 90.5% (inactive) | 93.2% (inactive) | 85.5% (inactive) | 15.8% (inactive) | 69.7% | 85.5% | -9.47% (inactive) | -3.5% (inactive) | -5.87% (inactive) | 0.135% (inactive) | -0.75% (inactive) | 97.9% (inactive) | 91.1% (inactive) | 1.25% (inactive) | 4.14% (inactive) |
| c1ccc(-n2ncc3c(NC4CCCCCC4)ncnc32)cc1 | 83.5% | 77% (inactive) | 83.5% (inactive) | 75.2% (inactive) | 45.8% (active) | -28.2% (inactive) | 74% | 45.8% | -4.93% (inactive) | 1.67% (inactive) | -7.69% (inactive) | -4.42% (inactive) | -2.91% (inactive) | 88.4% (inactive) | 65.7% (inactive) | 1.17% (inactive) | 6.78% (inactive) |
| Cc1cccc(Cn2c(SCC(=O)Nc3ccccc3)nc3c2c(=O)[nH]c(=O)n3C)c1 | 81.5% | 97% (inactive) | 81.5% (inactive) | 93.9% (inactive) | 81.8% (inactive) | -0.02% (inactive) | 81.8% | 81.8% | -1.33% (inactive) | 0% (inactive) | -12.4% (inactive) | -8.03% (inactive) | -1.01% (inactive) | 91% (inactive) | 71% (inactive) | 1.79% (inactive) | 5.01% (inactive) |
| CC(NC(=O)C1CC1)C(c1cccs1)N1CCN(c2ccccc2)CC1 (stereo not given) | 95.5% | 96% (inactive) | 95.5% (inactive) | 105% (inactive) | 89.5% (inactive) | -4.32% (inactive) | 93.8% | 89.5% | -4.13% (inactive) | -5.57% (inactive) | -6.42% (inactive) | 6.87% (inactive) | 0.65% (inactive) | 92% (inactive) | 93.2% (inactive) | 2.08% (inactive) | -0.26% (inactive) |
| COC(=O)C1=C(N)OC2=C(C(=O)CCC2)C1c1cccs1 (stereo not given) | 110% | 85% (inactive) | 110% (inactive) | 93.7% (inactive) | 101% (inactive) | 17.8% (inactive) | 83.2% | 101% | -4.19% (inactive) | 4.1% (inactive) | -2.24% (inactive) | -6.3% (inactive) | -2.89% (inactive) | 94.9% (inactive) | 92.9% (inactive) | 2.75% (inactive) | 4.64% (inactive) |
| O=C(c1ccc2c(c1)OCCO2)N1CCCCC1 | 117% | 97% (inactive) | 117% (inactive) | 91.8% (inactive) | 101% (inactive) | -1.2% (inactive) | 102% | 101% | -0.91% (inactive) | 0.17% (inactive) | 3.7% (inactive) | 6.82% (inactive) | -1.22% (inactive) | 97.2% (inactive) | 97.4% (inactive) | 0.88% (inactive) | 5.28% (inactive) |
